A number with no mark means an inactive call. Calls come from the whole dose curve.
Test: qHTS drug screen for cell cycle checkpoint inhibitors in PARPi-resistant BRCA-mutant ovarian cancer cell lines. (AID 1963452)
Details: PEO1/OlaR viability, CellTiter-Glo luminescence, 96 h; stronger effect = lower value
How it was run: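 PEO1, PEO4 and PEO1/OlaR ovarian cancer cells, 600 per well, exposed 96 h at 37C to a dilution series. Viability read by CellTiter-Glo luminescence, normalized to DMSO and empty wells; activity summarized as Z-AUC.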

Compound | Z-AUC
CC(=O)N[C@H]1CSSC[C@@H](C(N)=O)NC(=O)[C@H](C(C)C)NC(=O)[C@H](C)NC(=O)[C@H](Cc2cnc[nH]2)NC1=O | -0.0315
O=C1S/C(=C\c2ccc(OCc3cccc(B(O)O)c3)cc2)C(=O)N1Cc1ccc(F)cc1 | 0.689
O=C(O)/C(S)=C/c1ccc(I)cc1 | 0.452
O=c1ncccn1[C@@H]1O[C@H](CO)[C@@H](O)[C@H]1O | -0.938
CC(C)OC(=O)[C@H](C)N[P@](=O)(OC[C@H]1O[C@@H](n2ccc(=O)[nH]c2=O)[C@](C)(F)[C@@H]1O)Oc1ccccc1 | -0.0429
Cc1nc(C)c(CN2CCN(C(c3ccc(F)cc3)c3ccc(F)cc3)CC2)nc1C | -0.108
C=C1/C(=C/C=C2\CCCC3(C)[C@@H]([C@H](C)/C=C/C=C/C(O)(CC)CC)CC[C@@H]23)C[C@@H](O)C[C@@H]1O (stereo not given in full) | -0.128
Nc1cccc2c1CN([C@H]1CCC(=O)NC1=O)C2=O | 0.0993
C[C@H]1CN(C2COC2)CCN1c1ccc(Nc2cc(-c3ccnc(N4CCn5c(cc6c5CC(C)(C)C6)C4=O)c3CO)cn(C)c2=O)nc1 | -0.103
CN(CCOc1ccc(-c2ccc3c(c2)OCO3)cc1C(C)(C)C)CC(=O)O | 0.446
C=CC(=O)N1C[C@H](Nc2ncnc3[nH]ccc23)CC[C@@H]1C | -0.649
COc1cc(-c2cn(C)c(=O)c3cnccc23)cc(OC)c1CN(C)C | 1.5
CC(C)(CO)n1cc(C(=O)c2cncc(NC(=O)Cc3ccc(Cl)cn3)c2)c2cnc(N)nc21 | -0.173
CCn1c(=O)c2c(nc(/C=C/c3ccc(OC)c(OC)c3)n2C)n(CC)c1=O | 0.577
CCC(=O)OCC(=O)C1(OC(=O)CC)C(C)CC2C3CCC4=CC(=O)C=CC4(C)C3(F)C(O)CC21C (stereo not given) | 0.365
O=C(Cc1ccccc1)Nc1nnc(CCSCCc2nnc(NC(=O)Cc3ccccc3)s2)s1 | 1.43
Cc1[nH]nc2ncc(C(=O)N3CCC[C@H]3c3ccc(Cl)cc3)cc12 | -0.0587
NS(=O)(=O)Oc1ccc2c3c(c(=O)oc2c1)CCCCC3 | 0.451

Compound | Z-AUC
Fc1ccc(-c2csc3ncnc(NCc4ccc5c(c4)OCO5)c23)cc1 | 0.367
CC(=O)N1CCC(Nc2cc(C(=O)NC[C@H](O)CN3CCc4ccccc4C3)ncn2)CC1 | 0.665
Nc1cc(COc2c(Cl)cc(C[C@H](N)C(=O)O)cc2Cl)c2oc(-c3ccccc3)nc2c1 | -1.13
C=CC(=O)N1CC(N2CCN(C(=O)CNc3cc(C4(C)CC4)c(Cl)cc3O)CC2)C1 | -0.243
COc1ccc(S(=O)(=O)NCc2ccc(C(=O)NCCc3ccc(Cl)cn3)cc2)cc1 | -2
CCOCOC[C@H](C[C@H](C)C(=O)NO)NC(=O)c1ccc(Oc2ccccc2)cc1 | 0.6
CN(C(=O)CNC(=O)/C=C/c1cccc(Cl)c1)C1CCS(=O)(=O)CC1 | -0.555
OCCOc1ccc(/C(=C(/CCCl)c2ccccc2)c2ccccc2)cc1 | -0.111
C=CC(=O)Nc1cc(N2CCN(CC)CC2)ccc1Nc1cc(N(C)C(=O)Nc2c(Cl)c(OC)cc(OC)c2Cl)ncn1 | 1.02
CC(C)Oc1ccc(-c2nn([C@@H](C)c3oc4ccc(F)cc4c(=O)c3-c3cccc(F)c3)c3ncnc(N)c23)cc1F | 0.0255
Ac-PHSCN-NH2 | -0.465
CS(=O)(=O)c1ccc([C@@H](CC2CCCC2)C(=O)Nc2nccs2)cc1 | 0.78
CCS(=O)(=O)N1CCC(C(C)n2c(C)c(C(=O)NCc3c(OC)cc(C)[nH]c3=O)c3ccccc32)CC1 (stereo not given) | 1.37
CCOc1ccc(-n2c([C@@H](C)N(Cc3cccnc3)C(=O)Cc3ccc(F)c(C(F)(F)F)c3)nc3ncccc3c2=O)cc1 | 1.64
COc1cc(-c2cn(C)c(=O)c3cnccc23)c(OC)cc1CN(C)C | -0.443
COC(=O)C1=C(C)NC(c2ncc(F)cc2F)=N[C@@H]1c1ccc(F)cc1Cl | 1.3
CCCN(CCC)C(=O)C1=Cc2ccc(-c3ccc(C(=O)N4CCCC4)cc3)cc2N=C(N)C1 | 0.263

Reference: PubChem BioAssay (NCATS)
